High-throughput results from PubChem.
In the library only some 15% were active in any assay of this set; here they are far more common.
RORgamma inh = ROR gamma (mouse) transcription inhibition | P51450 | Drosophila S2 Gal4-RORgamma UAS-luciferase reporter, 20 h | Potency, µM (series often up to 53.6 µM), for the others: at the highest dose activity change, negative = inhibition, actives largely listed as inhibitors | actives 5.4% (n = 310,000); also: nearly all actives have a fitted effect of over 60% in size
Target sequence (P51450 whole entry, looked up, the tested form may be a part): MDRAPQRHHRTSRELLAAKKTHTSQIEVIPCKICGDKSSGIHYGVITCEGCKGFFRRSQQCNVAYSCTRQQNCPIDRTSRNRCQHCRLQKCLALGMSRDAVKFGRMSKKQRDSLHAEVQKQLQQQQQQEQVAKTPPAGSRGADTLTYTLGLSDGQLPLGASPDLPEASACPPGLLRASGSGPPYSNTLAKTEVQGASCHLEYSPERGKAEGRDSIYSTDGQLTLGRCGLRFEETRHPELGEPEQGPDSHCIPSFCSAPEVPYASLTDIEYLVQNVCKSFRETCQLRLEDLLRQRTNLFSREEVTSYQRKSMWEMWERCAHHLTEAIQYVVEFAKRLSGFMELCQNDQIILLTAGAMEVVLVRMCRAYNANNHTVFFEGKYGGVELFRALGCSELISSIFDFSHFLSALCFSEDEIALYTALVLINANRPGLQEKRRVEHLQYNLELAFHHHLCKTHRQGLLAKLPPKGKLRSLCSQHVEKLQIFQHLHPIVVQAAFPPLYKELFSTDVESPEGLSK
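Drosophila S2 cells stably expressing Gal4-DBD/mouse RORγ fusion under metallothionein promoter plus UAS-luciferase; compound 1 h, then 700 uM CuSO4 induction for 20 h at ambient temperature; inhibition read as reduced luminescence.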
VP16 counter = inhibits Gal4-VP16 luciferase reporter, ROR gamma counter-screen | Drosophila S2 Gal4-VP16 UAS-luciferase, luminescence, 20 h | Potency, µM (doses to about 53.6 µM), for inactives: top-dose activity, negative = inhibition, usual class: inhibitors | actives 3.5% (n = 310,000);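 also: Gal4-VP16 expression switched on by copper sulfate through the metallothionein promoter; nearly all actives have a fitted effect of over 50% in size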
ELG1 DNA repair = inhibitors of ELG1-dependent DNA repair in HEK293T cells | HEK293T ELG1-luciferase reporter, luminescence, 16 h; DNA damage induced by 5-fluorouridine | Potency, µM (doses to about 46.1 µM), for the others: top-dose activity change, negative = inhibition, hits mostly inhibitors | actives 2.3% (n = 330,000); also: nearly all actives have a fitted effect of over 55% in size
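Reporter activity after DNA damage by 5-fluorouridine is monitored. Compound-treated cells incubate 16 hr at 37 °C, then ONE-Glo is added for 30 min before luminescence reading.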
ALOX12 inh = blocks human arachidonate 12S-lipoxygenase; P18054; purified 12hLO, xylenol orange hydroperoxide absorbance; Potency, µM (top dose mostly 108 µM), for inactives: top-dose activity change, negative = inhibition, hits mostly inhibitors; actives 1.1% (n = 580,000)
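Purified human 12hLO (150 nM final) in 25 mM Hepes, 0.01% Triton X-100, pH 7.0 was preincubated 15 min at room temperature with compound. Then 40 uM arachidonic acid was added, 30 min. Hydroperoxide was read by Fe-XO absorbance ratio 573/405 nm.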
TDP1 cell CPT = DT40-hTDP1 cell growth loss with CPT; chicken DT40 Tdp1-/-;hTDP1 cells + 20 nM CPT, ATP luminescence, 48 h; Potency, µM (doses to about 46.2 µM), for the others: at the top dose activity change, negative = growth inhibition, most hits filed as inhibitors; actives 12% (n = 420,000); AID 686979; also: nearly all actives have a fitted effect of over 55% in size
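Chicken DT40 Tdp1-/- cells complemented with human TDP1, 400 cells/well, exposed to compounds plus 20 nM camptothecin for at least 48 h at 37 C; viability read as ATP content by CellTiter-Glo luminescence.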
DT40 TDP1 no CPT = qHTS for Inhibitors of human tyrosyl-DNA phosphodiesterase 1 (TDP1): qHTS in cells in absence of CPT; DT40 Tdp1-/- hTDP1 cells, no CPT, ATP luminescence, 48 h; Potency, µM (series often up to 46.2 µM), inactives show at the top dose activity change, negative = growth inhibition, actives largely listed as inhibitors; actives 15% (n = 420,000); AID 686978, 2013; also: nearly all actives have a fitted effect of over 55% in size
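A cellular qHTS used chicken DT40 cells lacking endogenous Tdp1 but carrying stably transfected human TDP1. Compounds were applied without camptothecin, and cell growth kinetics were judged by ATP-dependent luminescence after ≥48 hr.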
Starred values were filed as active, the others as inactive; ? = inconclusive; / = not tested or not shown; [ ] = another dose, or the depositor's remark. Calls follow the shape of the dose curve; as a rule, active = well fitted curve in the direction sought with a large enough effect; inconclusive = small, poorly fitted or top-dose-only effect, or another doubt; inactive = no such curve, though single readings can be large; an effect the other way counts as inactive or inconclusive. % is scaled to controls: 0 for no effect and ±100 for the full control effect; potency is read from the fitted curve at half-maximal effect.

SMILES	RORgamma inh	VP16 counter	ELG1 DNA repair	ALOX12 inh	TDP1 cell CPT	DT40 TDP1 no CPT
N#Cc1cc(C(=O)c2cc(F)ccc2O)cn(Cc2ccccc2)c1=O	?	5%[10 µM]	-2%	-26%	-1%	?
CN1CCC(NC[C@H]2COCc3nc4cc(C(F)(F)F)ccc4n32)CC1	/	/	/	69%[176 µM]	/	/
CC(C)c1nc2oc3c(NCc4cccnc4)ncnc3c2c2c1CCC2	-4%	-10%	8.2µM*	0%	-26%	?
COC(=O)c1sc(NC(=O)c2ccco2)nc1C	31%	-12%	?	12%	?	?
CC(=C/c1ccccc1)/C=N/NC(=O)c1nnn(-c2nonc2N)c1CN1CCC(C)CC1	?	-9%	?	12%	?	18µM*
COc1ccc(CCNc2oc(COc3ccccc3F)nc2C#N)cc1	?	16%	5%	-25%	?	?
COC(=O)c1ccc(NC(=O)CN2CCN(S(=O)(=O)c3ccc(Br)cc3)CC2)cc1	22%	0%	15%	-8%	?	18µM*
O=C1CC(c2ccco2)CC(O)=C1C=Nc1cc(Cl)ccc1Cl (stereo not drawn)	-9%	-15%	27%	?	-18%	-8%
COc1ccccc1CNc1nc(NC(C)C)nc2cc(-c3ccccc3)sc12	/	/	/	?	2.6µM*	4.1µM*
C=CCOc1ccc(/C=N/Nc2ccccn2)cc1OC	3%	?	?	-12%	-28%	26µM*
CCCc1cc(N2CCCC(C(=O)Nc3cc(Cl)ccc3OC)C2)n2ncnc2n1 (stereo not drawn)	/	/	/	14%	-29%	-17%
CC1(C)CCc2c(ccc3ccc(=O)oc23)O1	/	/	/	5%	/	/
Cc1ccc(Nc2c(-c3ccc(C)o3)nc3ccccn23)cc1	/	/	/	/	?	13µM*
CCCCn1c(=NC(=O)c2ccc3c(c2)OCO3)c(C#N)cc2c(=O)n3cccc(C)c3nc21	-26%	-9%	-2%	?	7.3µM*	9.2µM*
O=C(NCC1CCCO1)C(c1cccs1)N(Cc1cccs1)C(=O)c1ccc(-c2ccccc2)[nH]1 (stereo not drawn)	?	-5%	?	-15%	13µM*	?
O=C(CN(Cc1cccs1)C(=O)CSc1nnc(COc2ccccc2)o1)NC1CCCCC1	-4%	2%	18µM*	-17%	?	?
O=C(Nc1cccc(S(=O)(=O)N2CCOCC2)c1)c1ccc(OCc2cn3ccccc3n2)cc1	/	/	/	34%	/	/
O=C(O)CNC(=S)NCc1ccccc1	-25%	-16%	6%	-9%	4%	6%
C/C(=N\NC(=O)c1ccc(C(C)(C)C)cc1)c1ccc(C)c(C)c1	/	/	/	28%	/	/
CCc1ccc(NC(=O)CSc2ccc(-c3ccccn3)nn2)cc1	-13%	?	?	75%	?	23µM*
OC[C@H]1O[C@@H](n2cnc3c(NCc4ccco4)ncnc32)[C@H](O)[C@@H]1O	-9%	-4%	/	-9%	2.3µM*	2.1µM*
Cc1cc(C)nc(/N=C2\NC(=O)CN2c2cc(Cl)cc(Cl)c2)n1	/	/	/	5%	/	/
Cc1nc(-c2ccccc2)n(CC(=O)Nc2ccc(F)c(Cl)c2)c(=O)c1CCO	/	/	/	8%	/	/
O=C(c1ccc(Br)cc1)N1CCCc2ccccc21	-6%	0%	3%	2%	-5%	?
